Assay results taken from PubChem BioAssay (EPA / NIEHS).
Results filed as inconclusive are left out. Active and inactive are the calls of the source. How the source made its calls: active means hit-call score of the fitted dose curve at least 0.9, where 1 is the maximum; inconclusive means response in the unintended direction; inactive means score below 0.9.

Molecular target: human Adrenergic, Alpha 2c Receptor (Adra2C), ADRA2C (gene 152) (UniProt P18825)
Experiment: NVS_GPCR_hAdra2C: NovaScreen (NVS) G Protein-Coupled Receptor Assay for human Adrenergic, Alpha 2c Receptor (Adra2C) (AID 2283259)
Protocol: (§1) NVS_GPCR_hAdra2C is a biochemical, single-readout assay that uses extracted gene-proteins from SF9 in a cell-free assay. Measurements were taken 1 hour after chemical dosing in a 96-well plate.NVS_GPCR_hAdra2C is one of one assay component(s) measured or calculated from the NVS_GPCR_hAdra2C assay. It is designed to make measurements of radioligand binding, a form of binding reporter, as detected with scintillation counting signals by Filter-based radiodetection technology.Data from the assay component NVS_GPCR_hAdra2C was analyzed into 1 assay endpoint. This assay endpoint, NVS_GPCR_hAdra2C, was analyzed in the positive analysis fitting direction relative to DMSO as the negative control and baseline of activity. Using a type of binding reporter, loss-of-signal activity can be used to understand changes in the binding as they relate to the gene ADRA2C. Furthermore, this assay endpoint can be referred to as a primary readout, because the performed assay has only produced 1 assay endpoint. To generalize the intended target to other relatable targets, this assay endpoint is annotated to the gpcr intended target family, where the subfamily is rhodopsin-like receptor.
Binding assays used specific radioligands (tritiated, iodinated) with non-radioactive competitive displacement ligands in agonist or antagonist protocols (as indicated) and various reference compounds and inhibitors to titrate specific binding to receptors and transporters. Most enzyme assays (CYPs, kinases, phosphatases, proteases, HDACs) used recombinant protein and specific substrates (fluorescence mostly, some colorimetric and radioactive) and inhibitors, followed by a biochemical separation of substrate and product. All assays for the biochemical HTS were initially run in duplicate at a single concentration (10 uM for CYP450 assays and 25 uM for all others). […] Each assay was run with positive and negative controls, and concurrent controls on every plate. […]

human Adrenergic, Alpha 2c Receptor (Adra2C), ADRA2C (gene 152), sequence (P18825 whole entry, looked up): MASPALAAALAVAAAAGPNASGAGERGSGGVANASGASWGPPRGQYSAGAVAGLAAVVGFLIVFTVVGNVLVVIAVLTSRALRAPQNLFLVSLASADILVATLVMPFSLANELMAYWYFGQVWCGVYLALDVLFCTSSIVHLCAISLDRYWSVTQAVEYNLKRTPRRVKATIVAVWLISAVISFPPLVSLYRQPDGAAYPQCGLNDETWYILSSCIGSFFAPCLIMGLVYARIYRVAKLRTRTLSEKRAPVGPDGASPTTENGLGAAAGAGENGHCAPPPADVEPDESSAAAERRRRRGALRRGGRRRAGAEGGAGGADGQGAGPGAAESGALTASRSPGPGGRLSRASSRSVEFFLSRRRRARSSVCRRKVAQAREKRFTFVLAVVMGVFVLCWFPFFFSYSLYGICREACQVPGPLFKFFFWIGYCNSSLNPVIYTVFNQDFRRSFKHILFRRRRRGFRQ

SMILES	AC50	outcome
CC[C@H](C)[C@H]1O[C@]2(C=C[C@@H]1C)C[C@@H]1C[C@@H](C/C=C(\C)[C@@H](O[C@H]3C[C@H](OC)[C@@H](O[C@H]4C[C@H](OC)[C@@H](NC)[C@H](C)O4)[C@H](C)O3)[C@@H](C)/C=C/C=C3\CO[C@@H]4[C@H](O)C(C)=C[C@@H](C(=O)O1)[C@]34O)O2	10.7 µM (active)	–
CCc1cnc(C2=NC(C)(C(C)C)C(=O)N2)c(C(=O)O)c1 (centres undefined)	–	inactive
C[N+]1(C)CCCCC1	–	inactive

Molecular target: Type-1 angiotensin II receptor (Homo sapiens) (UniProt P30556)
Sequence (P30556 whole entry, looked up): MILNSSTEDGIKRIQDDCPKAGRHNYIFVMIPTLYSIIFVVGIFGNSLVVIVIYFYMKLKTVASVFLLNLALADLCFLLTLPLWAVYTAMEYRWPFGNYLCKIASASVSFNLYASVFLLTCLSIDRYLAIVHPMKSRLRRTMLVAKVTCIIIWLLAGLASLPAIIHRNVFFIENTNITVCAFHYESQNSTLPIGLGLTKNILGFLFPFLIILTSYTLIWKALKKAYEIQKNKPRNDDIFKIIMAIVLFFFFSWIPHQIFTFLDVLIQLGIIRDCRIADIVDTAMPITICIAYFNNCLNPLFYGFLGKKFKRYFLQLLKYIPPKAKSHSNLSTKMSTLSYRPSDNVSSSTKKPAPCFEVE
Experiment: NVS_GPCR_hAT1: NovaScreen (NVS) G Protein-Coupled Receptor Assay for human Angiotensin II receptor type 1 (AT1) (AID 2283263)
How it was run: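 Membranes from KAN-TS cells; radioligand competitive displacement, 3 h, filtration and scintillation counting. Single-point duplicate screen at 25 uM, then concentration-response up to 50 uM for hits; loss of signal fitted versus DMSO.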

SMILES	AC50	outcome
N#CSCSC#N	14.9 µM (active)	–
CCCSP(=O)(OCC)Oc1ccc(Br)cc1Cl (centres undefined)	–	inactive
CC[C@H](C)[C@H]1O[C@]2(C=C[C@@H]1C)C[C@@H]1C[C@@H](C/C=C(\C)[C@@H](O[C@H]3C[C@H](OC)[C@@H](O[C@H]4C[C@H](OC)[C@@H](NC)[C@H](C)O4)[C@H](C)O3)[C@@H](C)/C=C/C=C3\CO[C@@H]4[C@H](O)C(C)=C[C@@H](C(=O)O1)[C@]34O)O2	17 µM (active)	–
CCCOc1nn(C(=O)NS(=O)(=O)c2ccccc2C(=O)OC)c(=O)n1C	–	inactive
CCOP(=O)(OCC)Oc1cc(C)nc(C(C)C)n1	–	inactive
COP(=O)(OC)OC(Br)C(Cl)(Cl)Br (centres undefined)	13.5 µM (active)	–
COc1cc(OC)nc(Sc2cccc(Cl)c2C(=O)O)n1	–	inactive
CCOP(=S)(OCC)Oc1cc(C)nc(C(C)C)n1	–	inactive

Molecular target: human Dopamine Receptor D2 (DRD2), DRD2 (gene 1813) (UniProt P14416)
Sequence (P14416 whole entry, looked up): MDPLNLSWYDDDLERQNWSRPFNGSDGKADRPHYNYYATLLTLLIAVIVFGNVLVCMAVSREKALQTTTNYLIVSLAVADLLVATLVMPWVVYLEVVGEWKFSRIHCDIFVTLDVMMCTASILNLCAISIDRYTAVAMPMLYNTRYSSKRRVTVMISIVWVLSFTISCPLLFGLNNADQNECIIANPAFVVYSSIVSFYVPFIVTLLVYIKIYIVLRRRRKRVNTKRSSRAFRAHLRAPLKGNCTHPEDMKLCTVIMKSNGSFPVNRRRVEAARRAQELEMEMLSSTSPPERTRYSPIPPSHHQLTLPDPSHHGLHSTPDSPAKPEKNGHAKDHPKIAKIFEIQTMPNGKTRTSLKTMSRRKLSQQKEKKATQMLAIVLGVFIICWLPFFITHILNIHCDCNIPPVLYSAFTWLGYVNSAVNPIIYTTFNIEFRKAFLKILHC
Experiment: NVS_GPCR_hDRD2s: NovaScreen (NVS) G Protein-Coupled Receptor Assay for human Dopamine Receptor D2 (DRD2) (AID 2283266)
Protocol: as §1, with “NVS_GPCR_hDRD2s” for “NVS_GPCR_hAdra2C”, “CHO” for “SF9”, “1.5 hours” for “1 hour”, “plate.NVS_GPCR_hDRD2s” for “plate.NVS_GPCR_hAdra2C”, “NVS_GPCR_hDRD2s,” for “NVS_GPCR_hAdra2C,”, “DRD2.” for “ADRA2C.”
Binding assays used specific radioligands (tritiated, iodinated) with non-radioactive competitive displacement ligands in agonist or antagonist protocols (as indicated) and various reference compounds and inhibitors to titrate specific binding to receptors and transporters. Most enzyme assays (CYPs, kinases, phosphatases, proteases, HDACs) used recombinant protein and specific substrates (fluorescence mostly, some colorimetric and radioactive) and inhibitors, followed by a biochemical separation of substrate and product. All assays for the biochemical HTS were initially run in duplicate at a single concentration (10 uM for CYP450 assays and 25 uM for all others). […] Each assay was run with positive and negative controls, and concurrent controls on every plate. The follow-up (secondary) screen tested active chemical-pairs in concentration series, as well as a few additional assays not tested in the primary screen, some selected negative inactives, and several cases re-run in the concentration series for confirmatory purposes.

SMILES	outcome	AC50
CN(C)C(=O)Nc1cccc(C(F)(F)F)c1	inactive	–
CC[C@H](C)[C@H]1O[C@]2(C=C[C@@H]1C)C[C@@H]1C[C@@H](C/C=C(\C)[C@@H](O[C@H]3C[C@H](OC)[C@@H](O[C@H]4C[C@H](OC)[C@@H](NC)[C@H](C)O4)[C@H](C)O3)[C@@H](C)/C=C/C=C3\CO[C@@H]4[C@H](O)C(C)=C[C@@H](C(=O)O1)[C@]34O)O2	–	25 µM (active)
O=C(O)c1cc(Oc2ccc(C(F)(F)F)cc2Cl)ccc1[N+](=O)[O-]	inactive	–
S=C1NCCN1	inactive	–

Molecular target: D(1A) dopamine receptor (Homo sapiens) (UniProt P21728)
Sequence (P21728 whole entry, looked up): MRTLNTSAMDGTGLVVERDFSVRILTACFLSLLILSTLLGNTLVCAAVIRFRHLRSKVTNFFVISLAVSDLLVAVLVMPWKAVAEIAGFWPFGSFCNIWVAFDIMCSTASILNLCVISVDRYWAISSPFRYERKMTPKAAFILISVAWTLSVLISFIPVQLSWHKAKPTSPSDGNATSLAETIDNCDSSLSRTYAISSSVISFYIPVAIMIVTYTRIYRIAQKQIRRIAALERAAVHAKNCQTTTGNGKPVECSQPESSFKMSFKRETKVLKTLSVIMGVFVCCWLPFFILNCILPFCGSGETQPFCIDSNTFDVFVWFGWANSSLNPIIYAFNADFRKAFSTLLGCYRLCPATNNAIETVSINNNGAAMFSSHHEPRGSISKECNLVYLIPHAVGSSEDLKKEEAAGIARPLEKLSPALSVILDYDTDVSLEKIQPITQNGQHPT
Experiment: NVS_GPCR_hDRD1: NovaScreen (NVS) G Protein-Coupled Receptor Assay for human Dopamine Receptor D1 (DRD1) (AID 2283269)
How it was run: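 Cell-free competition with radioligand, filter-trapped and scintillation-counted 1 h post-dose, using HEK293-derived human D1 preparation. Duplicate single-point testing at 25 uM first, then concentration series for actives; DMSO served as baseline, loss-of-signal scored.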

SMILES	AC50
CC(C)=CC1C(C(=O)OCN2C(=O)C3=C(CCCC3)C2=O)C1(C)C (centres undefined)	6.68 µM (active)
CC[C@H](C)[C@H]1O[C@]2(C=C[C@@H]1C)C[C@@H]1C[C@@H](C/C=C(\C)[C@@H](O[C@H]3C[C@H](OC)[C@@H](O[C@H]4C[C@H](OC)[C@@H](NC)[C@H](C)O4)[C@H](C)O3)[C@@H](C)/C=C/C=C3\CO[C@@H]4[C@H](O)C(C)=C[C@@H](C(=O)O1)[C@]34O)O2	8.1 µM (active)
COP(=O)(OC)OC(Br)C(Cl)(Cl)Br (centres undefined)	11.8 µM (active)
CCCOCC(=Nc1ccc(Cl)cc1C(F)(F)F)n1ccnc1	9.19 µM (active)
